This is one part of a sample in which the strongest signals are shown more often than they occur.
Legend:
Assay in all cases: glycan array binding signal (z-score within array); higher = stronger binding
Settings in all cases: glycan notation: IUPAC condensed, linker removed
[1] = target: Fuc(a1-2)Gal(b1-3)GlcNAc(b1-2)Man(a1-3)[Fuc(a1-2)Gal(b1-3)GlcNAc(b1-2)Man(a1-6)]Man(b1-4)GlcNAc(b1-4)[Fuc(a1-6)]GlcNAc
Method in brief: (§1)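 Glycan array binding is given as a within-array Z-score, which can be read as non-binding when negative. The arrays, 3228 of them, came from the Consortium for Functional Glycomics database and were retained only where the protein sequence was available. Z-scores were averaged across arrays of the same protein sequence at different concentrations or buffers and across linkers.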

[2] = target: Fuc(a1-2)Gal(b1-4)Fuc(a1-3)]GlcNAc(b1-2)Man(a1-3)[Fuc(a1-2)Gal(b1-4)[Fuc(a1-3)]GlcNAc(b1-2)Man(a1-6)]Man(b1-4)GlcNAc(b1-4)GlcNAc
Method in brief: as §1

Fuc(a1-2)Gal(b1-4)Glc6S = target: Fuc(a1-2)Gal(b1-4)Glc6S
Method in brief: as §1

[3] = target: Fuc(a1-2)Gal(b1-4)GlcNAc(b1-3)[Fuc(a1-3)[Gal(b1-4)]GlcNAc(b1-6)]Gal(b1-4)Glc
Method in brief: as §1

[4] = target: Fuc(a1-2)[Gal(a1-3)]Gal(b1-4)GlcNAc(b1-2)Man(a1-3)[Fuc(a1-2)[Gal(a1-3)]Gal(b1-4)GlcNAc(b1-2)Man(a1-6)]Man(b1-4)GlcNAc(b1-4)[Fuc(a1-6)]GlcNAc
Method in brief: as §1

[5] = target: Fuc(a1-2)[GalNAc(a1-3)]Gal(b1-4)GlcNAc(b1-3)Gal(b1-4)GlcNAc(b1-3)Gal(b1-4)GlcNAc
Method in brief: as §1

[6] = target: Fuc(a1-3)[Gal(b1-4)]GlcNAc(b1-6)[Gal(b1-3)GlcNAc(b1-3)]Gal(b1-4)Glc
Method in brief: as §1

[7] = target: Fuc(a1-3)[GalNAc(b1-4)]GlcNAc6S
Method in brief: as §1

[8] = target: Gal(b1-3)Gal(b1-4)GlcNAc(b1-2)Man(a1-3)[Gal(b1-3)Gal(b1-4)GlcNAc(b1-2)Man(a1-6)]Man(b1-4)GlcNAc(b1-4)GlcNAc
Method in brief: as §1

[9] = target: Gal(b1-3)GalNAc(b1-4)[Neu5Ac(a2-3)]Gal(b1-4)Glc
Method in brief: as §1

[10] = target: Gal(b1-3)GlcNAc(b1-3)Gal(b1-4)GlcNAc
Method in brief: as §1

Gal(b1-4)Glc6S = target: Gal(b1-4)Glc6S
Method in brief: as §1

[11] = target: Gal(b1-4)GlcNAc(b1-2)Man(a1-3)[Gal(b1-4)GlcNAc(b1-2)Man(a1-6)]Man(b1-4)GlcNAc(b1-4)GlcNAc
Method in brief: as §1

[12] = target: Gal(b1-4)GlcNAc(b1-2)Man(a1-3)[Gal(b1-4)GlcNAc(b1-2)Man(a1-6)]Man(b1-4)GlcNAc(b1-4)[Fuc(a1-6)]GlcNAc
Method in brief: as §1

[13] = target: Gal(b1-4)GlcNAc(b1-3)Gal(b1-4)Glc
Method in brief: as §1

[14] = target: Gal(b1-4)GlcNAc(b1-3)Gal(b1-4)GlcNAc(b1-2)Man(a1-3)[Gal(b1-4)GlcNAc(b1-3)Gal(b1-4)GlcNAc(b1-2)Man(a1-6)]Man(b1-4)GlcNAc(b1-4)GlcNAc
Method in brief: as §1

[15] = target: Gal(b1-4)GlcNAc(b1-3)Gal(b1-4)GlcNAc(b1-3)Gal(b1-4)GlcNAc(b1-2)Man(a1-3)[Gal(b1-4)GlcNAc(b1-3)Gal(b1-4)GlcNAc(b1-3)Gal(b1-4)GlcNAc(b1-2)Man(a1-6)]Man(b1-4)GlcNAc(b1-4)GlcNAc
Method in brief: as §1

[16] = target: Gal(b1-4)GlcNAc(b1-3)Gal(b1-4)GlcNAc(b1-3)Gal(b1-4)GlcNAc(b1-2)Man(a1-3)[Gal(b1-4)GlcNAc(b1-3)Gal(b1-4)GlcNAc(b1-3)Gal(b1-4)GlcNAc(b1-2)Man(a1-6)]Man(b1-4)GlcNAc(b1-4)[Fuc(a1-6)]GlcNAc
Method in brief: as §1

[17] = target: Gal(b1-4)GlcNAc(b1-3)Gal(b1-4)GlcNAc(b1-3)Gal(b1-4)GlcNAc(b1-2)[Gal(b1-4)GlcNAc(b1-3)Gal(b1-4)GlcNAc(b1-3)Gal(b1-4)GlcNAc(b1-6)]Man(a1-6)[Gal(b1-4)GlcNAc(b1-3)Gal(b1-4)GlcNAc(b1-3)Gal(b1-4)GlcNAc(b1-2)Man(a1-3)]Man(b1-4)GlcNAc(b1-4)[Fuc(a1-6)]GlcNAc
Method in brief: as §1

[18] = target: Gal(b1-4)GlcNAc(b1-3)Gal(b1-4)GlcNAc(b1-3)Gal(b1-4)GlcNAc(b1-3)Gal(b1-4)GlcNAc(b1-3)Gal(b1-4)GlcNAc(b1-2)Man(a1-3)[Gal(b1-4)GlcNAc(b1-3)Gal(b1-4)GlcNAc(b1-3)Gal(b1-4)GlcNAc(b1-3)Gal(b1-4)GlcNAc(b1-3)Gal(b1-4)GlcNAc(b1-2)Man(a1-6)]Man(b1-4)GlcNAc(b1-4)GlcNAc
Method in brief: as §1

[19] = target: Gal(b1-4)GlcNAc(b1-3)Gal(b1-4)GlcNAc(b1-3)[Gal(b1-4)GlcNAc(b1-3)Gal(b1-4)GlcNAc(b1-6)]GalNAc
Method in brief: as §1

[20] = target: Gal(b1-4)GlcNAc(b1-6)[Gal(b1-4)GlcNAc(b1-3)]GalNAc
Method in brief: as §1

Gal3S4S(b1-4)GlcNAc = target: Gal3S4S(b1-4)GlcNAc
Method in brief: as §1

Gal4S(b1-4)GlcNAc = target: Gal4S(b1-4)GlcNAc
Method in brief: as §1

[21] = target: GalNAc(a1-3)GalNAc(b1-3)Gal(a1-4)Gal(b1-4)Glc
Method in brief: as §1

GalNAc(b1-3)GalNAc = target: GalNAc(b1-3)GalNAc
Method in brief: as §1

B1: BabA (Helicobacter pylori), O52269_HELPY (protein)
chain: AEDDGFYMSAGYQIGEAAQMVKNTKGIQELSDNYENLSNLLTRYSTLNTLIKLSADPSAVNAARENLGASAKNLIGDTKNSPAYQAVLLAINAAVGFWNVVGYVTQCGGNANGQKSTSSTTIFNNEPGYRSTSITCSLNGHMPGYYGPMSIENFKKLNEAYQILQTALKNGLPALKENNGTVNVTYSYTCSGEGNDNCSLQTTGVTNQNNGTKTETQTIDGKSVTTTISSKVVDSQ
glycan array binding signal (z-score) [1]: -0.237
glycan array binding signal (z-score) [2]: 3.3
glycan array binding signal (z-score) (Fuc(a1-2)Gal(b1-4)Glc6S): 0.321
glycan array binding signal (z-score) [3]: -0.3
glycan array binding signal (z-score) [4]: -0.046
glycan array binding signal (z-score) [5]: -0.054
glycan array binding signal (z-score) [6]: 0.017
glycan array binding signal (z-score) [7]: -0.664
glycan array binding signal (z-score) [8]: 0.28
glycan array binding signal (z-score) [9]: 0.035
glycan array binding signal (z-score) [10]: -0.811
glycan array binding signal (z-score) (Gal(b1-4)Glc6S): -0.359
glycan array binding signal (z-score) [11]: -0.732
glycan array binding signal (z-score) [12]: 0.092
glycan array binding signal (z-score) [13]: -0.535
glycan array binding signal (z-score) [14]: 4.08
glycan array binding signal (z-score) [15]: 4
glycan array binding signal (z-score) [16]: 2.03
glycan array binding signal (z-score) [17]: 2.31
glycan array binding signal (z-score) [18]: 3.86
glycan array binding signal (z-score) [19]: 4.39
glycan array binding signal (z-score) [20]: -0.568
glycan array binding signal (z-score) (Gal3S4S(b1-4)GlcNAc): 0.144
glycan array binding signal (z-score) (Gal4S(b1-4)GlcNAc): 0.875
glycan array binding signal (z-score) [21]: -0.709
glycan array binding signal (z-score) (GalNAc(b1-3)GalNAc): -0.807

Reference: the supplement of paper PMC8728848
